Reference: PubChem BioAssay (NCATS)
Inconclusive results are not listed. Calls of active or inactive are those of the source. Unless noted, calls come from the whole dose curve; as a rule, active = well fitted curve in the direction sought with a large enough effect; inconclusive = small, poorly fitted or top-dose-only effect, or another doubt; inactive = no such curve, though single readings can be large; an effect the other way counts as inactive or inconclusive.

Columns and labels:
[1] = Cytotoxicity counterscreen for NFkB agonists and antagonists (AID 624476);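 note: cells exposed to compound for 48 hours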; note: potency is the fitted concentration of half-maximal effect
[2] = qHTS Assay for Identification of Small Molecule Agonists for NFkB Signaling Pathway. (AID 624478);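 note: compounds tested together with TNF alpha at its EC50 of 10 pM; 0% is about no effect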
In short: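 Assay medium contained 0.5% FBS and 10 mM HEPES pH 7.3. Compounds were added together with TNF alpha (10 pM final), incubated 5 h at 37 C, and the beta-lactamase signal was measured fluorometrically.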

[3] = Cell Proliferation Assay against the TMD8 Cell Line (AID 651645); settings: TMD8 DLBCL cell line proliferation/viability; at 46.1 µM (top of the series);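 note: cells exposed to compound for 48 h before reading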
In short: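 Luminescent ATP read-out (CellTiter-Glo, 15 min RT) after 48 h compound exposure of log-growing TMD8 cells at 37C; percent activity scaled between DMSO as 100% and 9.2 uM bortezomib final as 0%.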

[4] = Cell Proliferation Assay against the HBL1 Cell Line (AID 651646); settings: HBL1 DLBCL cells; at 46.1 µM (top of the series);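 note: cells exposed to compound for 48 h before reading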
In short: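 CellTiter-Glo luminescence after 48 h compound exposure at 37C gives percent activity, with DMSO as 100% and 9.2 uM bortezomib final as 0%. Cells: 500 log-phase HBL1 per well, RPMI plus 5% FBS.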

[5] = Cell Proliferation Assay against the TMD8 Cell Line (Caspase readout at 8 hrs) (AID 651713); note: potency is the fitted concentration of half-maximal effect
In short: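 Luminescent caspase 3/7 assay; TMD8 cells, 8 h treatment at 37C, 5% CO2. Normalisation: DMSO 0%, 9.2 uM bortezomib 100%.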

[6] = qHTS Assay for Identification of Small Molecule Antagonists for NFkB Signaling Pathway. (AID 624479; calls by dose curve;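 note: pathway stimulated with TNF alpha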; note: potency is the fitted concentration of half-maximal effect)
[7] = Cell Proliferation Assay against the TMD8 Cell Line (Caspase readout at 16 hrs) (AID 651712); note: potency is the fitted concentration of half-maximal effect
In short: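 Caspase-Glo luminescence measured apoptosis after a 16 h, 37 C compound exposure of TMD8 cells (500 cells/well, 5% FBS RPMI). DMSO set 0% and bortezomib at 9.2 uM final set 100% activity.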

Compound | Potency [1] | outcome [2] | viability (% of control) [3] [%] | viability, percent of control [4] [%] | Potency [5] | Potency [6] | Potency [7]
CN1CCN(c2cc(C(=O)Nc3ccc4c(c3)-c3c(c(C(N)=O)nn3-c3ccc(F)cc3)CC4)c(Cl)cn2)CC1 | inactive | inactive | 0.112 | 0.345 | 33200 nM (active) | – | –
Cc1ccc(C(=O)Nc2cccc(C(F)(F)F)c2)cc1-c1ccc2nc(NCCN3CCOCC3)ncc2c1 | 20900 nM (active) | inactive | 0.164 | 0.88 | 20900 nM (active) | 4730 nM (active) | –
Nc1ccccc1NC(=O)c1ccc(CNc2nccc(-c3cccnc3)n2)cc1 | 14800 nM (active) | inactive | 2.31 | 4.64 | inactive | 150 nM (active) | 20900 nM (active)
CN(c1ncccc1CNc1nc(Nc2ccc3c(c2)CC(=O)N3)ncc1C(F)(F)F)S(C)(=O)=O | 10500 nM (active) | inactive | -0.0421 | 40.9 | 8330 nM (active) | 1490 nM (active) | –
COc1cccc2nc(-c3cccs3)nc(NN3C(=O)C=C(C)C3=O)c12 | inactive | inactive | 3.01 | 3.09 | 166 nM (active) | 841 nM (active) | –
CCCCN1CCC(CNC(=O)c2c3n(c4ccccc24)CCCO3)CC1 | inactive | inactive | – | 93.7 | inactive | inactive | inactive
N#Cc1c(O)c2c(-c3ccc(-c4ccccc4O)cc3)csc2[nH]c1=O | inactive | inactive | 112 | 114 | inactive | inactive | inactive
O=C(O)[C@H](Cc1c[nH]c2ccccc12)N1C(=O)c2ccccc2C1=O | inactive | inactive | 104 | 130 | inactive | inactive | inactive
COc1cc(OC2CCN(C)CC2)ccc1Nc1ncc2c(n1)n(C1CCCC1)c(=O)n2C | inactive | inactive | 56.7 | 38.2 | 10500 nM (active) | – | –
O=C(C=Cc1c(C(=O)O)[nH]c2cc(Cl)cc(Cl)c12)Nc1ccccc1 | inactive | inactive | 103 | 112 | inactive | inactive | inactive
Cc1nc2cnc3ccc(C#Cc4cccnc4)cc3c2n1-c1ccc(C(C)(C)C#N)cc1 | inactive | inactive | 0.22 | 0.379 | 26400 nM (active) | – | –
O=C(C=Cc1cccnc1)NCCCCC1CCN(C(=O)c2ccccc2)CC1 | inactive | inactive | 7.31 | 53.4 | inactive | inactive | inactive
COc1ccc(CC2SC(=O)NC2=O)cc1C(=O)NCc1ccc(C(F)(F)F)cc1 (centres undefined) | inactive | inactive | 71.9 | 66 | inactive | inactive | –
CN1CC[C@@H](c2c(O)cc(O)c3c(=O)cc(-c4ccccc4Cl)oc23)[C@@H](O)C1 | 132 nM (active) | inactive | -0.0054 | 41.8 | 74.3 nM (active) | 14.9 nM (active) | –
CC(=O)OCCN1C(=O)c2c(C)nc3ccc(S(=O)(=O)N4CCOCC4)cc3c2C1=O | inactive | inactive | 94.5 | 105 | inactive | inactive | inactive
C1Cc2[nH]nc(-c3nn[nH]n3)c2C1 | inactive | inactive | 103 | 91.7 | inactive | inactive | inactive
Nc1nc(-c2nn(Cc3ccccc3F)c3ncccc23)nc(N)c1N1CCOCC1 | inactive | inactive | – | – | inactive | inactive | inactive
CC(C)CC(=O)Nc1n[nH]c2c1CN(C(=O)C1CCN(C)CC1)C2(C)C | 2350 nM (active) | inactive | 4.73 | 49.6 | 2350 nM (active) | 266 nM (active) | –
Cc1[nH]c2ccccc2c1CCNCc1ccc(C=CC(=O)NO)cc1 | 332 nM (active) | inactive | 1.52 | -0.0299 | – | – | 33.2 nM (active)
Cc1[nH]nc2ccc(-c3cncc(OC[C@@H](N)Cc4ccccc4)c3)cc12 | 4690 nM (active) | inactive | -0.774 | 4.82 | 2350 nM (active) | 168 nM (active) | 1320 nM (active)
CCOc1cc2ncc(C#N)c(Nc3ccc(F)c(Cl)c3)c2cc1NC(=O)C=CCN(C)C | 20900 nM (active) | inactive | -0.0881 | 2.39 | 16600 nM (active) | 11900 nM (active) | –
